NALP3 yeast inh – NALP3 inflammasome inhibitors in reconstituted yeast, primary screen, luminescence, uHTS. Yeast reconstituted NLRP3/ASC/caspase-1, beta-gal luminescence, 24 h. inhibition, % at 10 µM. 330,000 tested, 0.39% active. AID 2825, 2010;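 active means inhibition of 50% or more; inactive means inhibition below 50%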;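 further: plate controls were induced DMSO wells for no effect and uninduced yeast grown without galactose for full effect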
NALP1 inh – NALP1 inflammasome inhibitors in reconstituted yeast, colorimetric, S. cerevisiae, triplicate retest | S. cerevisiae NALP1/ASC/caspase-1 growth, X-gal OD620, 72 h | inhibition, % at 10 µM | 280,000 tested, 0.61% active; in the data active means inhibition mostly above about 24%, no sharp cut-off; inactive means mostly below about 32%
TIM10 inh – growth inhibitors of isogenic TIM10 control yeast, primary screen, counter-screen for tim10-1 yeast inhibitor project, luminescence, uHTS | AID 463195, 2010 | 330,000 tested, 1.4% active | inhibition, % at 10 µM | S. cerevisiae TIM10 strain growth, BacTiter-Glo luminescence, 24 h;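 active means inhibition of 40% or more at the single tested concentration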;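 further: wild-type TIM10 isogenic control strain grown at permissive 25 °C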
tim23-1 inh – growth inhibitors of tim23-1 mutant yeast, primary screen, luminescence, uHTS | S. cerevisiae tim23-1 growth, BacTiter-Glo luminescence, 24 h | 330,000 tested, 1.3% active | inhibition, % at 20 µM;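 active means growth inhibition of the mutant yeast at or above 50%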;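 further: temperature-sensitive mutant grown at 25 °C; plate controls were DMSO-treated mutant yeast for no effect and medium wells lacking yeast for full effect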
tim10-1 inh – growth inhibitors of tim10-1 mutant yeast, primary screen, luminescence, uHTS. AID 463190, 2010. 330,000 tested, 2.2% active. inhibition, % at 20 µM. S. cerevisiae tim10-1 ts strain growth, BacTiter-Glo, 24 h;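 active means inhibition of at least 40%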;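 further: mutant grown at 25 °C; 0% = DMSO wells with yeast and 100% = wells holding no yeast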
tim10-1 conf – growth inhibitors of tim10-1 mutant yeast, confirmation, single concentration, luminescence, S. cerevisiae. AID 463213, 2010. S. cerevisiae tim10-1 ts strain growth, BacTiter-Glo, 24 h. 7,400 tested, 56% active. shares compounds with tim10-1 inh. inhibition, % at 20 µM;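 active means inhibition of yeast growth at or above a set limit in either of two repeat tests at 20 µM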;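 further: tim10-1 mutant grown at permissive 25 °C to find synthetic lethal compounds; 0% = DMSO yeast wells and 100% = medium wells without yeast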
tim10 confirm – growth inhibitors of wild-type TIM10 yeast, confirmation, counter-screen for tim10-1 synthetic lethality project, single concentration, luminescence, S. cerevisiae; shares compounds with TIM10 inh; S. cerevisiae tim10 strain growth, BacTiter-Glo luminescence, 24 h; inhibition, % at 10 µM; 4,600 tested, 63% active; AID 463215, 2010;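 active means inhibition of yeast growth at or above a set limit in either of two replicates at 10 µM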;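 further: this counterscreen used the strain with wild-type TIM10; 0% = yeast with DMSO and 100% = medium wells lacking yeast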
tim23-1 confirm – tim23-1 mutant yeast growth inhibitors, confirmation, luminescence, single concentration; shares compounds with tim23-1 inh; S. cerevisiae tim23-1 growth, BacTiter-Glo luminescence, 24 h; inhibition, % at 20 µM; 4,400 tested, 83% active; AID 463218, 2010;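 active means inhibition above about 39% in either of two replicate wells at 20 µM, limit read from the data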;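 further: temperature-sensitive tim23-1 mutant grown at 25 °C; 0% = DMSO wells with yeast and 100% = medium wells without yeast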
Active calls of the source: *. Hits are enriched below; roughly 4% of the tested compounds scored in any of these assays.

`Cc1cccc(C(=O)OC2CCOC2=O)c1O` (centres undefined) gave NALP3 yeast inh 0, NALP1 inh 5, TIM10 inh 5, tim23-1 inh 16 and tim10-1 inh -17.
`O=C(N/N=C/c1cc(Br)cs1)c1ccc2c(c1)OCCO2` gave NALP3 yeast inh 32, NALP1 inh 0, TIM10 inh 20, tim23-1 inh 46 and tim10-1 inh -41.
For N/C(=N\OC(=O)COc1ccccc1Cl)c1ccc(Cl)cc1 the results were NALP3 yeast inh 34, NALP1 inh -34, TIM10 inh 54*, tim23-1 inh 60*, tim10-1 inh 70*, tim10-1 conf 49*, tim10 confirm 43* and tim23-1 confirm 76*.
Screening CCOc1cccc(/C=C(\C#N)C(=O)NC2CC2)c1 returned NALP3 yeast inh 8, TIM10 inh 51*, tim23-1 inh 77*, tim10-1 inh 42*, tim10-1 conf 51*, tim10 confirm 51* and tim23-1 confirm 62*.
Screening COc1ccc(/C(N)=N/OC(=O)c2cc(-c3ccccc3)nc3ccccc23)cc1 returned NALP3 yeast inh 10, NALP1 inh 12, TIM10 inh 82*, tim23-1 inh 79*, tim10-1 inh 67*, tim10-1 conf 63*, tim10 confirm 75* and tim23-1 confirm 76*.
`FC(F)(F)c1cccc(NC(=S)NC2CCCC2)c1` gave NALP3 yeast inh 17, NALP1 inh 17, TIM10 inh 33, tim23-1 inh 46 and tim10-1 inh 37.
`CC(NC(=O)c1ccc([N+](=O)[O-])o1)C1CC2CCC1C2` (centres undefined) gave NALP3 yeast inh 15, TIM10 inh 63*, tim23-1 inh 62*, tim10-1 inh 75*, tim10-1 conf 79*, tim10 confirm 68* and tim23-1 confirm 48*.
Screening Cc1cccnc1Nc1nc(-c2ccc(O)cc2)cs1 returned NALP3 yeast inh 21, NALP1 inh 0, TIM10 inh 31, tim23-1 inh 75*, tim10-1 inh 57*, tim10-1 conf 17 and tim23-1 confirm 57*.
Screening N#C/C(=C\c1cccnc1)C(=O)Nc1ccc(Cl)cc1 returned NALP3 yeast inh 14, NALP1 inh 9, TIM10 inh 61*, tim23-1 inh 76*, tim10-1 inh 61*, tim10-1 conf 26, tim10 confirm 38* and tim23-1 confirm 66*.
Screening N/C(=N\OC(=O)c1cccc(Br)c1)c1ccccc1 returned NALP3 yeast inh 15, NALP1 inh 9, TIM10 inh 83*, tim23-1 inh 83*, tim10-1 inh 66*, tim10-1 conf 58*, tim10 confirm 86* and tim23-1 confirm 73*.
For Cc1cc(SCC(=O)c2cc(C)n(C)c2C)nc2ccccc12 the results were NALP3 yeast inh 0, NALP1 inh 11, TIM10 inh 17, tim23-1 inh 10 and tim10-1 inh 17.
`COc1cccc(-c2nnc3sc(-c4ccco4)nn23)c1` gave NALP3 yeast inh 28, NALP1 inh 8, TIM10 inh -14, tim23-1 inh 5 and tim10-1 inh -8.
`CNCC(=O)N1CCN(c2ncc(C(F)(F)F)cc2Cl)CC1` gave NALP3 yeast inh 16, NALP1 inh 30, TIM10 inh 0, tim23-1 inh 0 and tim10-1 inh 13.
`CCN(C[C@H]1N[C@@](Cc2ccccc2)(C(=O)OC)[C@H]2C(=O)N(C)C(=O)[C@@H]12)S(=O)(=O)c1ccc(-c2ccccc2)cc1` gave NALP3 yeast inh 8, TIM10 inh 4, tim23-1 inh 13 and tim10-1 inh 4.
For COc1ccc(-c2cc(C(=O)N3CCN(c4ncccn4)CC3)c3ccccc3n2)c(OC)c1 the results were NALP3 yeast inh 24, NALP1 inh 44, TIM10 inh 59*, tim23-1 inh 51*, tim10-1 inh 66*, tim10-1 conf 52*, tim10 confirm 7 and tim23-1 confirm 13.

Screens from PubChem.
